# Source: PubChem BioAssay (EPA / NIEHS)
# Where “and” joins values, the source holds several entries; their conditions need not be identical. Equal values may be shown once. The source holds several records for some structures; these can differ, active in one and inactive in another. Calls of active or inactive are those of the source. Rule for the calls: active = hit-call score of the fitted dose curve at least 0.9, where 1 is the maximum; inactive = score below 0.9.
# Columns and labels:
# [1] = read-out: Intercellular Adhesion Molecule 1 (ICAM1), ICAM1 (gene 3383); test: BSK_hDFCGF_ICAM1: BioMAP Diversity Plus: hDFCGF Assay for Intercellular Adhesion Molecule 1 (ICAM1) Biomarker Activity (AID 2284287); details: primary human foreskin fibroblasts
# Outline: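 Primary human foreskin fibroblasts (hDFCGF system) dosed with chemical; ICAM-1 quantified by ELISA at 24 h relative to DMSO. Parallel SRB total-protein staining to assess overt cytotoxicity.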
# CD40, CD40 (gene 958) = test: BSK_IMphg_CD40: BioMAP Diversity Plus: IMphg Assay for CD40 Biomarker Activity (AID 2284288); details: primary human endothelial cells with macrophages
# Outline: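 Venular endothelial cells co-cultured with macrophages (human primary), CD40 measured by ELISA 24 h after dosing. Positive-direction fit vs DMSO baseline; cytotoxicity tracked by SRB total-protein staining in parallel cultures.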
# [2] = read-out: TIMP metallopeptidase inhibitor 2 (TIMP2), TIMP2 (gene 7077); test: BSK_hDFCGF_TIMP2: BioMAP Diversity Plus: hDFCGF Assay for TIMP metallopeptidase inhibitor 2 (TIMP2) Biomarker Activity (AID 2284289); details: primary human foreskin fibroblasts
# Outline: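 Primary human foreskin fibroblasts in the hDFCGF system, dosed for 24 h; TIMP-2 level measured by ELISA, fitted in the positive direction against DMSO; cytotoxicity checked in parallel by sulforhodamine B total protein staining.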
# [3] = read-out: Interleukin-1 alpha (IL1a), IL1A (gene 3552); test: BSK_IMphg_IL1a: BioMAP Diversity Plus: IMphg Assay for Interleukin-1 alpha (IL1a) Biomarker Activity (AID 2284290); details: primary human endothelial cells with macrophages
# Outline: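 Human venular endothelial cells co-cultured with macrophages, IMphg system. IL-1α is measured by ELISA 24 h after dosing and fitted in the positive direction against DMSO. Cytotoxicity is assessed by SRB staining of parallel cultures.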
# [4] = read-out: E-selectin (Homo sapiens) (UniProt P16581); test: BSK_IMphg_ESelectin: BioMAP Diversity Plus: IMphg Assay for Eselectin Biomarker Activity (AID 2284291); details: primary human endothelial cells with macrophages
# Outline: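 Human venular endothelial cell–macrophage co-culture, E-selectin measured by ELISA 24 h after chemical dosing. Signal fitted in the positive direction against DMSO as negative control and baseline.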
# [5] = BSK_IMphg_SRB: Viability Assessment in the BioMAP Diversity Plus: IMphg Assay (AID 2284292); details: primary human endothelial cells with macrophages;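 note: measured one day after compound addition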
# Outline: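 Human venular endothelial cells with macrophages, 24 h after chemical dosing; total protein by 0.1% SRB staining after 10% TCA fixation, read at 560 nm. Positive-direction fitting versus DMSO baseline.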
# [6] = read-out: Macrophage colony-stimulating factor (MCSF), CSF1 (gene 1435); test: BSK_IMphg_MCSF: BioMAP Diversity Plus: IMphg Assay for Macrophage colony-stimulating factor (MCSF) Biomarker Activity (AID 2284293); details: primary human endothelial cells with macrophages
# Outline: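 Co-culture of human venular endothelial cells and macrophages, 24 hours of chemical exposure. M-CSF quantified by ELISA, with parallel SRB total-protein staining for cytotoxicity; activity fitted relative to DMSO.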
# [7] = read-out: Interleukin-10 (IL10), IL10 (gene 3586); test: BSK_IMphg_IL10: BioMAP Diversity Plus: IMphg Assay for Interleukin-10 (IL10) Biomarker Activity (AID 2284294); details: primary human endothelial cells with macrophages
# Outline: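 Human venular endothelial cells cocultured with macrophages, dosed 24 h; IL-10 measured by ELISA, activity relative to DMSO. Cytotoxicity assessed in parallel cultures by sulforhodamine B total-protein staining.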
# [8] = BSK_IMphg_SRB.Mphg: Macrophage Viability Assessment in the BioMAP Diversity Plus: IMphg Assay (AID 2284295); details: primary human endothelial cells with macrophages
# Outline: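 Venular endothelial cells co-cultured with macrophages, read 24 h after dosing. Total protein measured by 0.1% SRB staining after 10% TCA fixation, absorbance at 560 nm. Fitted in positive direction against DMSO baseline.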
# [9] = IUF_NPC2c_oligodendrocyte_migration_120hr: Leibniz Research Institute for Environmental Medicine (IUF) 120-hour Neural Progenitor Cell Migration Assay for Oligodendrocyte Migration (NPC2c) (AID 2284297);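 note: O4-positive oligodendrocyte migration distance divided by radial glia migration distance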
# Outline: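 Using fetal brain neural progenitor spheres differentiating in N2 medium at 37C, compounds were present for 120 h. Oligodendrocyte migration distance, normalized to radial glia migration, was measured from imaged O4 staining.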
# Sequence of E-selectin (Homo sapiens) (P16581 whole entry, looked up): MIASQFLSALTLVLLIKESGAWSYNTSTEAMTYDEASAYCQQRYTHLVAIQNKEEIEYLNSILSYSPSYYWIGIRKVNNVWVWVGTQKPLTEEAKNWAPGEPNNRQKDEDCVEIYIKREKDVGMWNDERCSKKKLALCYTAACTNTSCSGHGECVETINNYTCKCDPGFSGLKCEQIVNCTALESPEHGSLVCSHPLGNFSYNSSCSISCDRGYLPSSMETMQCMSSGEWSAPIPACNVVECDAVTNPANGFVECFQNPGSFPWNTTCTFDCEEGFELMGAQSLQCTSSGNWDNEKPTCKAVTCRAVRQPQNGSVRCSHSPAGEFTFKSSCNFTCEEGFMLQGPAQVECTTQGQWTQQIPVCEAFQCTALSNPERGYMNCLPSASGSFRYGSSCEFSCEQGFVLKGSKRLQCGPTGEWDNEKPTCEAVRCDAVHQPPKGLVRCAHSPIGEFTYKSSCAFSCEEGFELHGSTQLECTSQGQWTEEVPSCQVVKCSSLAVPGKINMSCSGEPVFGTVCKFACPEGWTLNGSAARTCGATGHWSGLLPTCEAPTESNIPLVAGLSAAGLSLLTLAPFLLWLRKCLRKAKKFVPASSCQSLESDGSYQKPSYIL
smiles,measurement,setting,value
OCC(F)(F)OC(F)(F)C(F)(F)OC(F)(F)CO,outcome,[1],inactive
same,outcome,"CD40, CD40 (gene 958)",inactive
same,outcome,[2],inactive
same,AC50,[3],334 nM (active)
same,outcome,[3],inactive
same,outcome,[4],inactive
same,outcome,[5],inactive
same,outcome,[6],inactive
same,outcome,[7],inactive
same,outcome,[8],inactive
FC(F)(F)C(F)(C(F)(F)F)C(F)(F)C(F)(F)CC1CO1 (configuration not stated),outcome,[1],inactive
same,outcome,"CD40, CD40 (gene 958)",inactive
same,AC50,[2],319 nM (active)
same,outcome,[2],inactive
same,outcome,[3],inactive
same,outcome,[4],inactive
same,outcome,[5],inactive
same,outcome,[6],inactive
same,outcome,[7],inactive
same,outcome,[8],inactive
CCCCC(CC)COP(=O)(Oc1ccccc1)Oc1ccccc1 (configuration not stated),outcome,[9],inactive
CO/N=C(/C(=O)OC)c1ccccc1COc1ccccc1C,outcome,[9],inactive
COP(=O)(CCC(=O)NCO)OC,outcome,[1],inactive
same,outcome,[2],inactive
O=S1(=O)OCC2C(CO1)C1(Cl)C(Cl)=C(Cl)C2(Cl)C1(Cl)Cl (configuration not stated),outcome,[9],inactive
O=C(O)C(F)(F)OC(F)(F)C(F)(F)OC(F)(F)F,outcome,[1],inactive
same,outcome,"CD40, CD40 (gene 958)",inactive
same,outcome,[2],inactive
same,outcome,[3],inactive
same,outcome,[4],inactive
same,outcome,[5],inactive
same,outcome,[6],inactive
same,outcome,[7],inactive
same,AC50,[8],11.3 µM (active)
same,outcome,[8],inactive
OCC(F)(F)OC(F)(F)C(F)(F)OC(F)(F)C(F)(F)OC(F)(F)CO,AC50,[1],33.8 µM (active)
same,outcome,[1],inactive
same,AC50,"CD40, CD40 (gene 958)",30 µM (active)
same,outcome,"CD40, CD40 (gene 958)",inactive
same,AC50,[2],8460 nM (active)
same,outcome,[2],inactive
same,outcome,[3],inactive
same,AC50,[4],5.2 µM (active)
same,outcome,[4],inactive
same,outcome,[5],inactive
same,AC50,[6],24.7 µM (active)
same,outcome,[6],inactive
same,AC50,[7],30 µM (active)
same,outcome,[8],inactive
O=S(=O)(F)C(F)(F)C(F)(F)C(F)(F)C(F)(F)C(F)(F)C(F)(F)C(F)(F)C(F)(F)F,outcome,[1],inactive
same,outcome,"CD40, CD40 (gene 958)",inactive
same,outcome,[2],inactive
same,outcome,[3],inactive
same,outcome,[4],inactive
same,outcome,[5],inactive
same,outcome,[6],inactive
same,outcome,[7],inactive
same,outcome,[8],inactive
C=CC(=O)OCC(F)(F)C(F)F,AC50,[1],43.5 µM (active) and 29.6 µM (active)
same,AC50,"CD40, CD40 (gene 958)",21.6 µM (active) and 23.6 µM (active)
same,AC50,[2],5.95 µM (active) and 20.8 µM (active)
same,outcome,[3],inactive
same,AC50,[4],44.6 µM (active)
same,outcome,[4],inactive
same,outcome,[5],inactive
same,outcome,[6],inactive
same,AC50,[7],43.4 µM (active) and 39.2 µM (active)
same,outcome,[8],inactive
O=P(Oc1ccccc1)(Oc1ccccc1)Oc1ccccc1,outcome,[9],inactive
CC(C)(C)c1ccccc1OP(=O)(Oc1ccccc1)Oc1ccccc1,outcome,[9],inactive
CC(O)C(F)(F)C(F)(F)F (configuration not stated),outcome,[1],inactive
same,AC50,"CD40, CD40 (gene 958)",2.17 µM (active)
same,outcome,"CD40, CD40 (gene 958)",inactive
same,outcome,[2],inactive
same,outcome,[3],inactive
same,outcome,[4],inactive
same,outcome,[5],inactive
same,outcome,[6],inactive
same,outcome,[7],inactive
same,outcome,[8],inactive
NC(=O)C(F)(F)C(F)(F)F,outcome,[1],inactive
same,outcome,"CD40, CD40 (gene 958)",inactive
same,outcome,[2],inactive
same,outcome,[3],inactive
same,outcome,[4],inactive
same,outcome,[5],inactive
same,outcome,[6],inactive
same,outcome,[7],inactive
same,outcome,[8],inactive
CCOc1ccc(C(C)(C)COCc2cccc(Oc3ccccc3)c2)cc1,outcome,[9],inactive
CCCCOCCOP(=O)(OCCOCCCC)OCCOCCCC,outcome,[9],inactive
O=C(O)C(F)(F)C(F)(F)C(=O)O,outcome,[1],inactive
same,outcome,"CD40, CD40 (gene 958)",inactive
same,outcome,[2],inactive
same,outcome,[3],inactive
same,outcome,[4],inactive
same,outcome,[5],inactive
same,outcome,[6],inactive
same,outcome,[7],inactive
same,outcome,[8],inactive
OCC(F)(F)OC(F)(F)C(F)(F)OC(F)(F)C(F)(F)OC(F)(F)F,AC50,[1],19.2 µM (active)
same,outcome,[1],inactive
same,AC50,"CD40, CD40 (gene 958)",7.58 µM (active) and 49.2 µM (active)
same,outcome,[2],inactive
same,AC50,[3],26.6 µM (active) and 47.5 µM (active)
same,AC50,[4],38.6 µM (active) and 44.3 µM (active)
same,AC50,[5],47.8 µM (active) and 53.7 µM (active)
same,AC50,[6],43 µM (active) and 18.8 µM (active)
same,AC50,[7],45.9 µM (active) and 42.6 µM (active)
same,AC50,[8],21 µM (active) and 15.3 µM (active)
CCOP(=S)(OCC)SCSCC,outcome,[9],inactive
O=C(O)C(F)(OC(F)(F)C(F)(F)C(F)(F)F)C(F)(F)F (configuration not stated),outcome,[1],inactive
same,outcome,"CD40, CD40 (gene 958)",inactive
same,outcome,[2],inactive
same,AC50,[3],220 nM (active)
same,outcome,[3],inactive
same,outcome,[4],inactive
same,outcome,[5],inactive
same,AC50,[6],0.22 µM (active)
same,outcome,[6],inactive
same,AC50,[7],673 nM (active) and 652 nM (active)
same,outcome,[7],inactive
same,AC50,[8],30 µM (active)
same,outcome,[8],inactive
same,outcome,[9],inactive
COC(=O)C(F)(F)C(F)(F)OC(F)(C(F)(F)F)C(F)(F)OC(F)=C(F)F (configuration not stated),outcome,[1],inactive
same,outcome,"CD40, CD40 (gene 958)",inactive
same,outcome,[2],inactive
same,outcome,[3],inactive
same,outcome,[4],inactive
same,outcome,[5],inactive
same,outcome,[6],inactive
same,outcome,[7],inactive
same,outcome,[8],inactive
O=C(O)C=CC(F)(C(F)(F)F)C(F)(F)F,outcome,[1],inactive
same,outcome,"CD40, CD40 (gene 958)",inactive
same,outcome,[2],inactive
same,outcome,[3],inactive
same,outcome,[4],inactive
same,outcome,[5],inactive
same,outcome,[6],inactive
same,outcome,[7],inactive
same,outcome,[8],inactive
O=C(O)C(F)(F)OC(F)(F)C(F)(F)OC(F)(F)C(=O)O,outcome,[1],inactive
same,outcome,"CD40, CD40 (gene 958)",inactive
same,outcome,[2],inactive
same,outcome,[3],inactive
same,outcome,[4],inactive
same,outcome,[5],inactive
same,outcome,[6],inactive
same,outcome,[7],inactive
same,outcome,[8],inactive
